# Measurements taken from PMC4336329 (PLoS ONE, 2015).
# Hit rate of the full screen: of about 310,000 compounds, about 2,200 (0.71%) showed an effect of 50% or more. Effects have a minus sign here. The entries come from a sample that favours strong results as a whole.
# Target: human ether-à-go-go-related gene (hERG) potassium channel (human, UniProt Q12809)
# Assay: primary screen, population patch clamp on CHO cells stably expressing hERG; higher = less effect of the substance
# Chain of human ether-à-go-go-related gene (hERG) potassium channel (Q12809 whole entry, looked up): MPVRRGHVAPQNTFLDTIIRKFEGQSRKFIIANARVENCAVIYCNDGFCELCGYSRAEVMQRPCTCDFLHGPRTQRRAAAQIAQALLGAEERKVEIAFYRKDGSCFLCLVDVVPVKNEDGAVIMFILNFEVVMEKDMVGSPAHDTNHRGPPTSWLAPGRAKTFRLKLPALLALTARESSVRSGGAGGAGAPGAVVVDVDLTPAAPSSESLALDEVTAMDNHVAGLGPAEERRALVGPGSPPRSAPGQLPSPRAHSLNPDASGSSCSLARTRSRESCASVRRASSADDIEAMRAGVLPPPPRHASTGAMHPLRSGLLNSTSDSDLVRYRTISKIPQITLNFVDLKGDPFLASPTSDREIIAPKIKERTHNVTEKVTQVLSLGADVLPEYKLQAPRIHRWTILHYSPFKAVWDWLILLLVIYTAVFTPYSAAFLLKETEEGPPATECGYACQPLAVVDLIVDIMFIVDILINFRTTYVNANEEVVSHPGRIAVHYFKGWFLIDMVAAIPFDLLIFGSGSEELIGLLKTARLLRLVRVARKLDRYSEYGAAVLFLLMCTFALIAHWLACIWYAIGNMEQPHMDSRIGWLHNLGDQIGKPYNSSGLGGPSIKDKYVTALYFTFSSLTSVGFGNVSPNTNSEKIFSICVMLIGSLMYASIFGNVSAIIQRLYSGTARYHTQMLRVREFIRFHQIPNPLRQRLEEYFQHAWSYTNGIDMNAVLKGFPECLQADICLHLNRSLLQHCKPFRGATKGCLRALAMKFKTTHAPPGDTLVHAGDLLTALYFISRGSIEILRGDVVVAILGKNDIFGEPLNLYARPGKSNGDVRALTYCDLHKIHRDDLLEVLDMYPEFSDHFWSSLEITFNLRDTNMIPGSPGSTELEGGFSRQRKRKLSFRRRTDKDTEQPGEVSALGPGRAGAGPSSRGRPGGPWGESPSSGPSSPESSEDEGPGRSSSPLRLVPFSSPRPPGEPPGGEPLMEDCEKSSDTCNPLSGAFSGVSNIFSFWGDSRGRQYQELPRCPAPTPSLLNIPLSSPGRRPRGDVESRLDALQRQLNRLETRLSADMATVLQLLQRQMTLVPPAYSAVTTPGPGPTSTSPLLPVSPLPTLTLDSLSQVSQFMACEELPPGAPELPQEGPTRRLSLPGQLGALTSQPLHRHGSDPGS
row,Structure (SMILES),"hERG current change (%, negative = inhibition) at 1uM [%]"
1,Cc1cc(C)c2cc(CN(Cc3ccc4c(c3)OCO4)Cc3nnnn3Cc3ccco3)c(=O)[nH]c2c1,10.8
2,COc1cc(NC(=S)N2CCN(C)CC2)cc(OC)c1,14.3
3,c1ccc(-n2nnnc2-n2ccnc2)cc1,2.97
4,Fc1cccc(Cl)c1Cn1nnc2c(N3CCC4(CC3)OCCO4)ncnc21,13.7
5,N#Cc1ncc(-c2ccc3c(c2)OCCOCCOCCOCCO3)nc1C#N,-63.6
6,COc1ccc(C(=O)C2CCCN(Cc3ccc4nonc4c3)C2)cc1F (stereo not drawn),3.27
7,CCN(CC(=O)Nc1ccc(C(=O)OC)cc1)C1CCCCC1,16.3
8,Cc1ccc(C(=O)C[n+]2cccc3ccccc32)cc1.[Br-],7.24
9,CCOCCCN(C)C1CCN(C(=O)c2oc3ccccc3c2NC(=O)Cc2cccc([N+](=O)[O-])c2)CC1,-83.8
10,Cc1ccccc1N(C(=O)Cc1cccs1)C(C(=O)NC1CCCCC1)c1cn(C)nc1C (stereo not drawn),-0.242
11,O=C(NCCS(=O)(=O)NCc1ccccn1)c1ccccc1,8.81
12,CCOc1ccc(NC(=O)CN(C)C(=O)CSCc2ccc(C)cc2)cc1OCC,-1.27
13,Nc1cc(=O)[nH]c(SCC(=O)Nc2ccc(Cl)c(Cl)c2)n1,1.55
14,O=C(C1CCN(C2CCN(Cc3ccc4cc(F)ccc4n3)CC2)CC1)N1CCCC1,-78.3
15,CC1CCC/C(=C\Nc2ccc(C(=O)O)c(O)c2)C1=O (stereo not drawn),9.19
16,OCC1(CCc2ccccc2)CCN(Cc2cccn2-c2cccnc2)CC1,-23.3
17,CCOC(=O)/C=C/C(=O)Nc1ccc(S(=O)(=O)Nc2cc(C)on2)cc1,10.3
18,O=C(CN1CCN(c2ccc([N+](=O)[O-])cc2)CC1)Nc1nccs1,-29.3
19,COc1ccc(C(=O)C2CCCN(Cc3c(C)[nH]c4ccccc34)C2)c(OC)c1 (stereo not drawn),-28.6
20,O=C(Nc1cccc(C(F)(F)F)c1)c1csc(-c2ccncc2)n1,-82.4
21,Cc1cc(C)c(CN2CCC(n3nccc3NC(=O)C3CCCC3)CC2)cc1C,-26.4
22,CCOCCCn1c(=N)c(C(N)=S)cc2c(=O)n3cccc(C)c3nc21,-85.5

row,Structure (SMILES),"hERG current change (%, negative = inhibition) at 1uM [%]"
1,CN(C)C(=O)C12CCC(C)(C(=O)C1Br)C2(C)C (stereo not drawn),14.5
2,Cc1ccccc1NC(=O)CCCN1C(=O)C2CC=CCC2C1=O (stereo not drawn),14.5
3,CCOC(=O)c1cnc2ccc(OCC)cc2c1NCc1cccnc1.Cl,-75.3
4,COc1cccc(/C=C/C(=O)OCC(=O)NC2CC2)c1,10.5
5,CC(=O)Nc1ccc(N/C(N)=N/c2nc(C)cc(C)n2)cc1,8.5
6,COc1ccc(NC(=S)N(CCCN2CCOCC2)C(C)c2cc3cccc(OC)c3o2)cc1 (stereo not drawn),3.7
7,Cc1ccc(OCC(=O)NNC(=O)CSc2nnc(-c3ccc(C)cc3)n2C)cc1,7.24
8,CC(Cc1ccc(Cl)cc1)N1CCC(n2nccc2NC(=O)C2CCCC2)CC1 (stereo not drawn),-67.5
9,COc1ccc(C(=O)c2coc3ccc(O)c(CN4CCCC4)c23)cc1,-56.9
10,Cc1ccc(NC(=O)Cn2cnc3ccccc32)cc1C,6.29
11,Cc1ccc2nc(N/N=C/c3ccco3)cc(C)c2c1,-62.9
12,COc1cc(OC)cc(C(=O)NCCCN2CCN(CCCNC(=O)c3cc(OC)cc(OC)c3)CC2)c1,-18.8
13,CCOc1ccc(Cl)cc1Nc1nc(NCCO)nc(N2CCCC2)n1,5.92
14,CCOc1ccc(CN2CCN(C/C=C/c3ccc(OC)cc3)CC2CCO)cc1 (stereo not drawn),-77.1
15,Br.CCCn1c(=N)n(CC(=O)c2ccc(Cl)c(Cl)c2)c2ccccc21,-17.7
16,Cc1cccc(NC(=O)CSc2cccc3cccnc23)c1C,13.9
17,Cc1cc(C)c[n+](-c2nc3ccccc3nc2[N-]S(=O)(=O)c2cccs2)c1,2.45
18,CCCCn1c(N)c(N(CCOC)C(=O)c2ccc(OCc3c(C)noc3C)cc2)c(=O)[nH]c1=O,19
19,COC(=O)c1c(NC(=O)CN2CCN(Cc3ccc4c(c3)OCO4)CC2)sc(C)c1C.O=C(O)C(=O)O,5.45
20,Cc1cccc(CSc2ccc3nnc(-c4cccs4)n3n2)c1,5.73
21,Cc1ccc(Cn2c(SCCN3CCOCC3)nc3c2c(=O)n(C)c(=O)n3C)cc1,-6.9
22,COc1ccc2[nH]c3c(=O)n(CCN4CCOCC4)cnc3c2c1,9.44

row,Structure (SMILES),"hERG current change (%, negative = inhibition) at 1uM [%]"
1,O=C(CCN1CCN(c2ccccc2)CC1)Nc1ccc(Cl)cc1,9.14
2,Cl.ClCCN1CCN(c2ccnc3cc(Cl)ccc23)CC1,7.03
3,CC(CC(=O)O)CC(=O)NNC(=O)c1cccc(Br)c1 (stereo not drawn),8.72
4,Cc1ccc2c(CN3CCCCC3)cc(=O)oc2c1,6.38
5,Cc1ccc(-n2ccnc(SCC(=O)NC3CCCCC3)c2=O)cc1F,14.5
6,CCn1cc(C(=O)NCCCN2CCCC(C)C2)c(=O)c2cc(S(=O)(=O)N3CCc4ccccc4C3)ccc21 (stereo not drawn),-64.2
7,CCCCc1nc(Cl)c(C#N)c2c1CCCC2,5.82
8,CC1NC(=O)N(C)C2NC(=O)N(C)C(c3ccccc3)C12 (stereo not drawn),11.1
9,COc1cc([N+](=O)[O-])ccc1NC(=S)NCc1ccccn1,8.38
10,CC1CC(=O)Nc2ccccc2N1C(=O)Nc1ccc(F)cc1 (stereo not drawn),9.77
11,O=C(Nc1cnccn1)c1ccncc1,-8.03
12,N#Cc1ccc(C2=CC(=O)C[C@H](c3ccc(F)cc3)C2)cc1,-61.4
13,COc1ccc(N2CCN(Cc3nc(N)nc(Nc4ccccc4OC)n3)CC2)cc1,-14.5
14,COCCNC(=O)c1cc2c(=O)n3cccc(C)c3nc2n(Cc2ccncc2)c1=N,-31.5
15,COc1ccc(NC2CCCN(C(=O)c3cccs3)C2)cc1 (stereo not drawn),12.5
16,Nc1c(Cl)cc(C(=O)c2c3ccc(C(F)(F)F)cc3[n+]([O-])n2CCC[NH3+])cc1Cl.[Cl-],-37.3
17,O=C(CN1CCN(C(=O)C2CCC2)CC1)Nc1ccc(F)cc1,-27.3
18,O=C(NC1CCN(Cc2ccccc2)CC1)c1ccccc1,2.84
19,COc1ccc(NC(=O)CNC(c2ccccc2)c2ccccc2)cc1.O=C(O)C(=O)O,14.5
20,Cc1cc(OCCCCOc2ccc(S(N)(=O)=O)c(C)c2)ccc1S(N)(=O)=O,12.7
21,CCOC(=O)c1oc2ccccc2c1CN1CCCCC1.Cl,-9.66
22,CCN(CC)CCSc1nnc2c3ccccc3n(CCc3ccccc3)c2n1,-18.1

row,Structure (SMILES),"hERG current change (%, negative = inhibition) at 1uM [%]"
1,COc1cc2c(cc1OC)C(NC(=O)c1ccc(C)cc1)CC2=O (stereo not drawn),7.58
2,COc1ccc(/C=C(/NC(=O)c2ccc(Br)cc2)C(=O)N2CCOCC2)cc1,7.06
3,CCOC(=O)c1cccc(N2C(=O)C3C(C2=O)C2C=CC3C23CC3)c1 (stereo not drawn),8.16
4,CN1CCN(CCN2CCn3c2nc2ccccc23)CC1.Cl,5.64
5,COc1ccccc1N1CCN(CCCCOc2ccc(F)cc2)CC1.Cl,-71.5
6,C[C@@H](C(=O)OCC(=O)NCCc1ccc(S(N)(=O)=O)cc1)N1C(=O)C2CCCCC2C1=O (stereo partly drawn),12
7,Cc1cccc(NC(=O)CSCc2nc3c(nnn3Cc3ccc(F)cc3)c(=O)[nH]2)c1C,8.63
8,Cl.Fc1ccccc1CNCCC(Cc1ccccc1)c1ccc2c(c1)OCO2 (stereo not drawn),10.8
9,O=C1N(Cc2cccc(Cl)c2)C[C@@H]2C[C@@H](c3cccn3-c3ccccn3)N3CCC[C@@]123,-56.9
10,Cc1cc(/C([O-])=C(/C(=S)Nc2ccccc2)[n+]2ccccc2)c(C)n1-c1ccccc1,9.1
11,Cc1cc(C)cc(N2C(=O)NC(=O)/C(=C\c3cccn3-c3ccccc3)C2=O)c1,-0.0202
12,CN(C)c1cccc(C(=O)Nc2nc3ccccc3[nH]2)c1,14.7
13,CN1CCN(c2ccccc2NC(=O)c2ccc(-c3cccc([N+](=O)[O-])c3)o2)CC1,-0.213
14,COc1cc(OC)c(CN2CCC(CO)(CCOc3ccccc3)CC2)c(OC)c1,-87.7
15,COc1ccc(/C=C/c2cc(=O)c3cc(Cl)ccc3o2)cc1,9.88
16,COc1ccc(C(=O)C2CCN(C(=S)Nc3ccc(F)cc3)CC2)cc1,-6.05
17,CC(C)CC(=O)Nc1cc2nn(-c3ccccc3)nc2cc1Cl,-0.947
18,C=CCOc1ccccc1/C=N/NC(=O)Cc1ccccc1,14.3
19,CN(C)c1ccc(/C=N/NC(=O)c2ccn(C)n2)cc1,9.92
20,Cc1nc2ccccn2c(=O)c1CCN1CCC(C(=O)c2ccc(F)cc2)CC1,-66.2
21,CCN(CC)CCNC(=O)c1ccc(NC(=O)c2cc(-c3ccco3)nc3ccccc23)cc1,9.15
